Pf apPOL inh: Pf-apPOL DNA polymerase inhibition | 210,000 tested, 0.25% active | inhibition, % at 10 µM | Recombinant Pf-apPOL, molecular beacon fluorescence, 1.5 h | AID 1794808
mHTT-CaM PPI inh: inhibitors of human mutant huntingtin-calmodulin interaction | 190,000 tested, 3.6% active | AID 1671202 | AlphaScreen His-mHTT/GST-CaM binding, luminescence | P42858 | inhibition, % at 15 µM;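 further: 0% = both proteins with DMSO and 100% = one protein alone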
The depositor's hits bear a star. In the library only some 3.6% were active in any assay of this set; here they are far more common. No stated cut-off is given here; in the data, active means inhibition above about 50%; inactive means the rest.

CN(C)c1ccc(/C=C/C=C/c2cccc[n+]2C)cc1 was read as Pf apPOL inh 7 and mHTT-CaM PPI inh 46.
Screening Nc1ccc(-c2ccc(S(=O)(=O)c3cccc(N)c3)cc2N)cc1 returned Pf apPOL inh 4 and mHTT-CaM PPI inh 69*.
Screening COc1ccc(Cl)cc1C(=O)Nc1nc2ccc(S(C)(=O)=O)cc2s1 returned Pf apPOL inh 1 and mHTT-CaM PPI inh 1.
O=C1NC(=O)C(=Cc2cccn2-c2ccccc2)C(=O)N1 was read as Pf apPOL inh 0 and mHTT-CaM PPI inh 7.
Screening COc1cc(C=C2SC(=S)N(C)C2=O)cc(OC)c1OC returned Pf apPOL inh 5 and mHTT-CaM PPI inh 8.
`O=C1c2[nH]nc(-c3ccccc3)c2C(c2ccccc2[N+](=O)[O-])N1c1ccccc1` (configuration not stated) gave Pf apPOL inh -1 and mHTT-CaM PPI inh 59*.
Screening O=C(c1ccccc1)N1N=C(C(F)(F)F)CC1(O)c1cccc([N+](=O)[O-])c1 (configuration not stated) returned Pf apPOL inh -5 and mHTT-CaM PPI inh 53*.
`Cc1csc(=Nc2ccccc2)n1CC(O)c1ccc([N+](=O)[O-])cc1` (configuration not stated) gave Pf apPOL inh 3 and mHTT-CaM PPI inh 83*.
O=C(NCC(O)c1cccs1)c1cc(-c2ccco2)on1 (configuration not stated) was read as Pf apPOL inh -4 and mHTT-CaM PPI inh -10.
`Cc1c(Cl)cccc1NC(=O)N1CCC(c2cc(=O)n3nccc3n2C)CC1` gave Pf apPOL inh -1 and mHTT-CaM PPI inh -2.
Screening CSC1=N/C(=C/c2ccc(Br)cc2)C(=O)S1 returned Pf apPOL inh 6 and mHTT-CaM PPI inh 7.
For CC1=NN(C(=O)C(C)C)C(O)(c2ccc(Br)cc2)C1 (configuration not stated) the results were Pf apPOL inh -1 and mHTT-CaM PPI inh 21.
`CC(C)c1c(C(=O)N2CCN(C)CC2)c(C2CC2)nn1-c1ccccc1` gave Pf apPOL inh -1 and mHTT-CaM PPI inh 5.
`CC1=C(C(=O)Nc2cccc(C(F)(F)F)c2)C(c2cccc([N+](=O)[O-])c2)C2=C(CCCC2=O)N1` (configuration not stated) gave Pf apPOL inh -7 and mHTT-CaM PPI inh 52*.
COc1ccc(CN(CC(O)COCc2ccccc2)S(=O)(=O)c2ccccc2Br)cc1 (configuration not stated) was read as Pf apPOL inh -6 and mHTT-CaM PPI inh 86*.
For COc1ccc(NC2=CC(=NS(=O)(=O)c3ccc(Cl)cc3)c3ccccc3C2=O)cc1 the results were Pf apPOL inh 0 and mHTT-CaM PPI inh 35.
For COc1cccc(CN2CCN(C(=O)c3ccc([N+](=O)[O-])cc3)CC2)c1OC the results were Pf apPOL inh -1 and mHTT-CaM PPI inh 3.
CC1CN(S(=O)(=O)c2ccc(C(=O)Nc3nnc(-c4ccno4)o3)cc2)CC(C)O1 (configuration not stated) was read as Pf apPOL inh 19 and mHTT-CaM PPI inh 42.
Screening O=C(O)c1[nH]c2ccc(Cl)cc2c1CC(=O)N1CCN(c2cccc(Cl)c2)CC1 returned Pf apPOL inh -4 and mHTT-CaM PPI inh 63*.
For O=S(=O)(Cc1nc(-c2cccc(Br)c2)no1)c1ccccc1 the results were Pf apPOL inh 1 and mHTT-CaM PPI inh -54.
`CCOC(=O)C1CCN(c2nc(-c3ccc(C)cc3)nnc2C)CC1` gave Pf apPOL inh -3 and mHTT-CaM PPI inh 15.
c1ccc(-n2cnnn2)cc1 was read as mHTT-CaM PPI inh 0.
Screening CC1C(=O)N(Cc2cn(Cc3ccco3)nn2)CCS(=O)(=O)N1Cc1ccc(-c2ccccc2Cl)cc1 (configuration not stated) returned Pf apPOL inh -3 and mHTT-CaM PPI inh 77*.
Screening O=C1CC(NCCCN2CCOCC2)C(=O)N1c1ccc(N=Nc2ccccc2)cc1 (configuration not stated) returned Pf apPOL inh 0 and mHTT-CaM PPI inh 41.
`COc1ccc(CCNc2oc(COc3ccccc3C)nc2C#N)cc1` gave Pf apPOL inh -3 and mHTT-CaM PPI inh 52*.
For COc1cc(NC(=O)c2ccc(SC)cc2OC)c(OC)cc1NC(=O)c1ccccc1 the results were Pf apPOL inh -25 and mHTT-CaM PPI inh -4.
Screening O=C(Nc1nccn(-c2cccc(Cl)c2)c1=O)c1ccccn1 returned Pf apPOL inh -3 and mHTT-CaM PPI inh -4.
Screening CC1(C)CC(=O)C2=C(C1)N=C1c3ccccc3C(=O)C1C2c1ccc([N+](=O)[O-])cc1 (configuration not stated) returned Pf apPOL inh -3 and mHTT-CaM PPI inh 35.
Screening CCOc1ccc2c(c1)OC(=Cc1ccc3c(c1)OCO3)C2=O returned Pf apPOL inh 3 and mHTT-CaM PPI inh -6.
Screening O=C(c1ccc2[nH]ccc2c1)N1CCc2nc3cc(-c4ccccc4Cl)[nH]n3c(=O)c2C1 returned Pf apPOL inh 23 and mHTT-CaM PPI inh 96*.
For O=C(NCC1CCCO1)C1CN(C(=O)COc2ccccc2F)C1 (configuration not stated) the results were Pf apPOL inh -4 and mHTT-CaM PPI inh -8.
